Experimental data taken from PubChem BioAssay AID1159580 (chemical genetic matrix, 2015).
In all, about 5,500 compounds went through this assay and about 2,000 (36%) were called active. Not shown: some 18% with an inconclusive outcome. Rule as the data show it: active = normalized growth mostly below about 0.91 (no sharp cut-off); inconclusive = no clear call, values can overlap the other calls; inactive = mostly above about 0.92. The list shows a part of the results.

Assay: chemical genetic growth profiling, strain panel (AID 1159580);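 also: tested at 20 µM; growth read once vehicle control cultures reached saturation at 30 °C; 1 = growth at the plate median or of vehicle wells; lower values mean less growth of the strain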
Conditions: growth OD

Measured: normalized growth

FC(F)(F)c1cccc(N2CCNCC2)c1
inactive: S. cerevisiae deletion strains, locus YJL187C, strain SWE1, active compounds read low 0.999 | S. cerevisiae deletion strains, locus YJR043C, strain POL32, active compounds read low 1 | S. cerevisiae deletion strains, locus YJR075W, strain HOC1, active compounds read low 0.958 | S. cerevisiae deletion strains, locus YKL009W, strain mrt4, active compounds read low 1 | S. cerevisiae deletion strains, locus YKL068W, active compounds read low 0.997 | S. cerevisiae deletion strains, locus YKL085W, strain MDH1 (second series), active compounds read low 0.995 | S. cerevisiae deletion strains, locus YKL085W, strain MDH1, active compounds read low 0.995 | S. cerevisiae deletion strains, locus YKL160W, strain elf1, active compounds read low 0.988 | S. cerevisiae deletion strains, locus YKL190W, strain CNB1, active compounds read low 1.01 | S. cerevisiae deletion strains, locus YKR001C, strain vps1, active compounds read low 0.992 | S. cerevisiae deletion strains, locus YKR026C, strain gcn3, active compounds read low 1 | S. cerevisiae deletion strains, locus YKR091W, strain srl3, active compounds read low 0.997 | S. cerevisiae deletion strains, locus YLL001W, strain dnm1, active compounds read low 0.982 | S. cerevisiae deletion strains, locus YLL026W, active compounds read low 0.991 | S. cerevisiae deletion strains, locus YLL041C, strain sdh2, active compounds read low 1 | S. cerevisiae deletion strains, locus YLR027C, strain aat2, active compounds read low 0.993 | S. cerevisiae deletion strains, locus YLR039C, strain RIC1, active compounds read low 1.04 | S. cerevisiae deletion strains, locus YLR058C, strain SHM2, active compounds read low 1.01 | S. cerevisiae deletion strains, locus YLR102C, strain apc9, active compounds read low 0.984 | S. cerevisiae deletion strains, locus YLR221C, strain rsa3, active compounds read low 0.993 | S. cerevisiae deletion strains, locus YLR258W, strain gsy2, active compounds read low 0.981 | S. cerevisiae deletion strains, locus YLR262C, strain YPT6 (second series), active compounds read low 0.981 | S. cerevisiae deletion strains, locus YLR262C, strain YPT6, active compounds read low 0.991 | S. cerevisiae deletion strains, locus YLR268W, strain sec22, active compounds read low 0.993 | S. cerevisiae deletion strains, locus YLR320W, strain mms22, active compounds read low 0.968 | S. cerevisiae deletion strains, locus YLR330W, strain CHS5, active compounds read low 1 | S. cerevisiae deletion strains, locus YLR342W, strain FKS1 (second series), active compounds read low 0.937 | S. cerevisiae deletion strains, locus YLR342W, strain FKS1, active compounds read low 0.997 | S. cerevisiae deletion strains, locus YLR357W, strain rsc2, active compounds read low 0.989 | S. cerevisiae deletion strains, locus YLR370C, strain arc18, active compounds read low 1.01 | S. cerevisiae deletion strains, locus YLR371W, strain rom2, active compounds read low 0.98 | S. cerevisiae deletion strains, locus YLR384C, strain iki3, active compounds read low 0.975 | S. cerevisiae deletion strains, locus YLR418C, strain cdc73, active compounds read low 0.992 | S. cerevisiae deletion strains, locus YML016C, strain PPZ1, active compounds read low 1.01 | S. cerevisiae deletion strains, locus YML032C, strain rad52, active compounds read low 0.965 | S. cerevisiae deletion strains, locus YML120C, strain ndi1, active compounds read low 0.999 | S. cerevisiae deletion strains, locus YML124C, strain tub3, active compounds read low 0.991 | S. cerevisiae deletion strains, locus YMR058W, strain fet3, active compounds read low 1.01 | S. cerevisiae deletion strains, locus YMR078C, strain ctf18, active compounds read low 0.986 | S. cerevisiae deletion strains, locus YMR125W, strain sto1, active compounds read low 0.968 | S. cerevisiae deletion strains, locus YMR129W, active compounds read low 1.01 | S. cerevisiae deletion strains, locus YMR205C, strain PFK2, active compounds read low 0.965 | S. cerevisiae deletion strains, locus YMR223W, strain ubp8, active compounds read low 0.981 | S. cerevisiae deletion strains, locus YMR231W, strain pep5, active compounds read low 0.999 | S. cerevisiae deletion strains, locus YMR263W, strain SAP30, active compounds read low 0.999 | S. cerevisiae deletion strains, locus YMR307W, strain GAS1, active compounds read low 0.996 | S. cerevisiae deletion strains, locus YNL067W, strain RPL9B, active compounds read low 1.01 | S. cerevisiae deletion strains, locus YNL071W, strain lat1, active compounds read low 0.996 | S. cerevisiae deletion strains, locus YNL153C, strain GIM3, active compounds read low 1.01 | S. cerevisiae deletion strains, locus YNL209W, strain ssb2, active compounds read low 0.994 | S. cerevisiae deletion strains, locus YNL233W, strain BNI4, active compounds read low 1 | S. cerevisiae deletion strains, locus YNL248C, strain rpa49, active compounds read low 1 | S. cerevisiae deletion strains, locus YNL250W, strain rad50, active compounds read low 1.01 | S. cerevisiae deletion strains, locus YNL271C, strain bni1, active compounds read low 0.978 | S. cerevisiae deletion strains, locus YNL298W, strain CLA4, active compounds read low 0.992 | S. cerevisiae deletion strains, locus YNL307C, strain MCK1, active compounds read low 0.992 | S. cerevisiae deletion strains, locus YNL322C, strain KRE1 (second series), active compounds read low 0.986 | S. cerevisiae deletion strains, locus YNR049C, strain mso1, active compounds read low 1.01 | S. cerevisiae deletion strains, locus YNR052C, strain pop2, active compounds read low 0.985 | S. cerevisiae deletion strains, locus YOL006C, strain TOP1, active compounds read low 1.04 | S. cerevisiae deletion strains, locus YOL012C, strain htz1 0.923 | S. cerevisiae deletion strains, locus YOL147C, strain pex11, active compounds read low 0.989 | S. cerevisiae deletion strains, locus YOR001W, strain rrp6, active compounds read low 0.985 | S. cerevisiae deletion strains, locus YOR061W, strain CKA2, active compounds read low 1.01 | S. cerevisiae deletion strains, locus YOR069W, strain VPS5, active compounds read low 1 | S. cerevisiae deletion strains, locus YOR070C, strain gyp1, active compounds read low 0.995 | S. cerevisiae deletion strains, locus YOR080W, strain dia2, active compounds read low 0.98 | S. cerevisiae deletion strains, locus YOR083W, strain WHI5, active compounds read low 1.03 | S. cerevisiae deletion strains, locus YOR106W, strain vam3, active compounds read low 1 | S. cerevisiae deletion strains, locus YOR136W, strain idh2, active compounds read low 0.987 | S. cerevisiae deletion strains, locus YOR144C, strain elg1, active compounds read low 0.983 | S. cerevisiae deletion strains, locus YOR184W, strain ser1, active compounds read low 1.03 | S. cerevisiae deletion strains, locus YOR265W, strain rbl2, active compounds read low 0.993 | S. cerevisiae deletion strains, locus YOR270C, strain vph1, active compounds read low 1.07 | S. cerevisiae deletion strains, locus YOR290C, strain snf2, active compounds read low 0.973 | S. cerevisiae deletion strains, locus YOR316C, strain cot1, active compounds read low 0.997 | S. cerevisiae deletion strains, locus YPL051W, strain arl3, active compounds read low 0.993 | S. cerevisiae deletion strains, locus YPL055C, strain LGE1, active compounds read low 1 | S. cerevisiae deletion strains, locus YPL078C, strain atp4, active compounds read low 1.01 | S. cerevisiae deletion strains, locus YPL106C, strain sse1, active compounds read low 0.947 | S. cerevisiae deletion strains, locus YPL240C, strain hsp82, active compounds read low 0.989 | S. cerevisiae deletion strains, locus YPR119W, strain clb2, active compounds read low 0.984 | S. cerevisiae deletion strains, locus YPR141C, strain kar3, active compounds read low 0.988 | S. cerevisiae deletion strains, locus YPR163C, strain tif3, active compounds read low 0.989 | S. cerevisiae deletion strains, locus YPR167C, strain met16, active compounds read low 0.988 | S. cerevisiae deletion strains, strain wtn01, active compounds read low 0.966 | S. cerevisiae strains, strain wild type, active compounds read low 1.01
